EP2 mod: modulators of human EP2 prostaglandin E2 receptor. EP2-expressing cells, cAMP HTRF FRET, PGE2 co-stimulation. hit rate 0.83% among 260,000. AID 940. induction, % at 25 µM. P43116;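 active = compounds whose cAMP rise, as percent of the full-agonist control response, exceeds 60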;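 also: rat C6 glioma line stably carrying human EP2 under a CMV promoter; the protocol text gives 20 µM as final concentration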
PGE2 EP2 inh: EP2 receptor (human) inhibition | AID 1422 | hit rate 0.52% among 260,000 | C6 glioma cells expressing human EP2, cAMP TR-FRET; cells stimulated with saturating PGE2 | inhibition, % at 25 µM;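 active = percent inhibition above 40 after rounding to a whole number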;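 also: rat C6 glioma host cells with rolipram phosphodiesterase inhibitor present; the protocol text gives 20 µM as final concentration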
eIF4E 4G PPI: inhibitors of eIF4E and eIF4G interaction in translation initiation; P63073+Q04637; TR-FRET eIF4E-eIF4GI(517-606) binding, 2 h; inhibition, % at 21.7 µM; hit rate 0.37% among 220,000; AID 782;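 active = inhibition above about 30%, limit read from the data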
PERK inhibitor: human PERK inhibition, primary cell-based screen; Q9NZJ5; CHO PERK-DD fusion, SEAP luminescence translation reporter; inhibition, % at 5.6 µM; hit rate 0.17% among 220,000;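 active = inhibition above the mean inhibition of all tested compounds plus 3 SD, set separately per screening campaign, cut at about 2.9% in these data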;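 also: PERK kinase domain activated by AP20187 dimerizer at 100 nM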
A number is an active result; ! = not active in a repeat; [ ] = dose if it differs, or a comment. The list is not random: actives were taken first. Their share in the collection is about 1.8%.

Results for Cc1cccc(-n2cnc(C(=O)NC3CCCCCC3)c2)n1 ?
EP2 mod: inactive; PGE2 EP2 inh: inactive; eIF4E 4G PPI: 30.3; PERK inhibitor: inactive

How did Cc1cc(C)c(NC(=O)COC(=O)c2cccc3c2C(=O)c2ccccc2C3=O)c(C)c1 do in these assays?
EP2 mod: inactive; PGE2 EP2 inh: inactive; eIF4E 4G PPI: inactive; PERK inhibitor: inactive

How did CCCCOC(=O)C1C2C=C[C@]3(CN(CCCOC)C(=O)[C@H]13)O2 (some centres undefined) do in these assays?
EP2 mod: inactive; PGE2 EP2 inh: inactive; eIF4E 4G PPI: inactive; PERK inhibitor: 3.4

How did CCc1cc2cccc(C)c2nc1SCC(=O)Nc1cc(OC)ccc1OC do in these assays?
EP2 mod: 63; PGE2 EP2 inh: inactive

How did Nc1nc2c(Cl)c(Cl)ccc2s1 do in these assays?
EP2 mod: inactive; PGE2 EP2 inh: 60.5

What do the screens show for `CO[C@@H]1/C=C\O[C@]2(C)Oc3c(C)c(O)c4c(O)c(c(CN(C)C)c(O)c4c3C2=O)NC(=O)C(C)=C/C=C\[C@@H](C)[C@@H](O)[C@H](C)[C@@H](O)[C@H](C)[C@H](OC(C)=O)[C@@H]1C`?
EP2 mod: inactive; PGE2 EP2 inh: 52

What do the screens show for `CCc1cc2c(C)ccc(C)c2nc1SCC(=O)OC`?
EP2 mod: 87; PGE2 EP2 inh: inactive

Results for CCc1cc2cc3c(cc2nc1SCC(=O)NNC(C)=O)OCO3 ?
EP2 mod: inactive; PGE2 EP2 inh: inactive

How did Cc1nn(Cc2ccccc2)c(C)c1C(=O)N1CCCC1c1nc2ccccc2[nH]1 (centres undefined) do in these assays?
EP2 mod: inactive; PGE2 EP2 inh: inactive

What do the screens show for `CNc1nc(-c2ccc(OC)cc2)cs1`?
EP2 mod: inactive; PGE2 EP2 inh: inactive

How did O=C(CCC1CCCC1)NCc1ccco1 do in these assays?
EP2 mod: inactive; PGE2 EP2 inh: inactive

How did C[C@@]12CC[C@H]3c4ccc(O)cc4CC[C@@H]3[C@H]1CC[C@H]2OC(=O)CCc1ccccc1 do in these assays?
EP2 mod: inactive; PGE2 EP2 inh: 41.8

Results for COc1cc(CC(=O)N2CCc3c(nc(N4CCCC4)[nH]c3=O)C2)ccc1O ?
EP2 mod: inactive

What do the screens show for `COC(=O)CCC(C)C1CCC2C3CC[C@@H]4C[C@H](O)CC[C@]4(C)C3C[C@H](O)[C@]12C` (some centres undefined)?
EP2 mod: inactive; PGE2 EP2 inh: inactive

How did C[C@]1(c2ccccc2)O[C@@H]2C[C@H]3[C@@H]4CCC5=CC(=O)C=C[C@@]5(C)[C@@]4(F)[C@H](O)C[C@]3(C)[C@]2(C(=O)CO)O1 do in these assays?
EP2 mod: inactive; PGE2 EP2 inh: 51.4

Results for Cc1ccc(NC(=S)N(CCCO)Cc2cc3cccc(C)c3[nH]c2=O)cc1 ?
EP2 mod: inactive; PGE2 EP2 inh: inactive

Results for O=c1[nH]c(=S)[nH]c(-c2ccccc2)c1Cc1c(O)ccc2ccccc12 ?
EP2 mod: inactive; PGE2 EP2 inh: 46.3

What do the screens show for `Cc1ccc(-c2cc(N)c(=O)n(CC(=O)N3CCCCC3)n2)s1`?
EP2 mod: inactive; PGE2 EP2 inh: inactive

How did CCc1ccc(OCCCC(=O)Nc2nncs2)cc1 do in these assays?
EP2 mod: inactive; PGE2 EP2 inh: inactive

What do the screens show for `CCc1ccc2[nH]c(=O)c(CN(CC3CCCO3)C(=S)NCc3ccco3)cc2c1` (centres undefined)?
EP2 mod: inactive; PGE2 EP2 inh: inactive; eIF4E 4G PPI: inactive; PERK inhibitor: inactive

Results for Nc1cc(S(N)(=O)=O)ccc1SSc1ccc(S(N)(=O)=O)cc1N ?
EP2 mod: inactive; PGE2 EP2 inh: 59.6

Results for O=C(CSc1ncnc2sc3c(c12)CCCC3)c1ccccc1 ?
EP2 mod: inactive; PGE2 EP2 inh: inactive; eIF4E 4G PPI: inactive; PERK inhibitor: inactive

What do the screens show for `COc1ccc2nc(-n3c(O)c(C4=c5ccccc5=NC4=O)[nH]c3=S)sc2c1`?
EP2 mod: inactive; PGE2 EP2 inh: inactive; eIF4E 4G PPI: 51.8[fluorescence artefact?]; PERK inhibitor: inactive

How did CN(C)c1ccc(/C=C/c2ccc3c4ccccc4ccc3[n+]2-c2ccccc2)cc1 do in these assays?
EP2 mod: inactive; PGE2 EP2 inh: inactive; eIF4E 4G PPI: 74.7; PERK inhibitor: inactive

What do the screens show for `O=C(O)C1Nc2ccc(OC(F)(F)F)cc2C2C=CCC12` (centres undefined)?
PGE2 EP2 inh: inactive

What do the screens show for `Cc1cc(C)c2cc(CN(Cc3ccc(F)cc3)Cc3nnnn3CC3CCCO3)c(=O)[nH]c2c1` (centres undefined)?
EP2 mod: inactive; PGE2 EP2 inh: inactive

How did COc1ccc(OC)c2c1C(=O)C(Cl)=C(Cl)C2=O do in these assays?
EP2 mod: inactive; PGE2 EP2 inh: 112.0; eIF4E 4G PPI: inactive; PERK inhibitor: inactive

How did O=C(C[N+]1(c2ccccc2)CCOCC1)c1ccccc1 do in these assays?
EP2 mod: inactive; PGE2 EP2 inh: 53.4

Results for COC(=O)C1=C(C)NC(=O)C1(Nc1ccc(Cl)cn1)C(F)(F)F (centres undefined) ?
EP2 mod: inactive; PGE2 EP2 inh: inactive; eIF4E 4G PPI: 35[fluorescence artefact?]; PERK inhibitor: inactive

What do the screens show for `CCOc1ccc2[nH]c(=O)c(CN(Cc3ccc(F)cc3)Cc3nnnn3C3CCCC3)cc2c1`?
EP2 mod: 61.3; PGE2 EP2 inh: inactive

Results for N#Cc1ccccc1N=C1CCCN1Cc1ccccc1 ?
EP2 mod: inactive; PGE2 EP2 inh: inactive; eIF4E 4G PPI: inactive; PERK inhibitor: inactive

What do the screens show for `COc1ccc(N2C(S)=C(C#N)C(=O)NC2c2cc(OC)ccc2OC)cc1` (centres undefined)?
EP2 mod: inactive; PGE2 EP2 inh: inactive

Results for Nc1ccc(-c2ccc(Nc3cc(S(=O)(=O)O)c(N)c4c3C(=O)c3ccccc3C4=O)cc2)c(S(=O)(=O)O)c1 ?
EP2 mod: inactive; PGE2 EP2 inh: 54.6

How did C[N+]1(CCC(=O)c2ccco2)CC2CCC(CC2)C1 (centres undefined) do in these assays?
EP2 mod: inactive; PGE2 EP2 inh: 45.2

What do the screens show for `CCc1ccc2[nH]c(=O)c(CN(CC3CCCO3)C(=S)NCc3ccccc3)cc2c1` (centres undefined)?
EP2 mod: 66; PGE2 EP2 inh: inactive

How did CCOC(=O)c1c(-c2ccc(OC)c(OC)c2)csc1NC(=O)CC do in these assays?
EP2 mod: inactive; PGE2 EP2 inh: inactive

How did Cc1ccc(S(=O)(=O)NCC(=O)N(CC(=O)NCC2CCCO2)C2CCCC2)cc1 (centres undefined) do in these assays?
EP2 mod: inactive; PGE2 EP2 inh: inactive; eIF4E 4G PPI: 91.3[fluorescence artefact?]; PERK inhibitor: inactive

What do the screens show for `CCCN1C(=O)/C(=C2/C=Cc3ccccc3N2CC)SC1=S`?
EP2 mod: inactive; PGE2 EP2 inh: inactive; eIF4E 4G PPI: inactive; PERK inhibitor: inactive

How did COc1cccc2cc(C(=O)Nc3ccc(S(=O)(=O)N4CCCCC4C)cc3)c(=O)oc12 (centres undefined) do in these assays?
EP2 mod: inactive; PGE2 EP2 inh: inactive

Results for Nc1ccccc1Sc1ccccc1[N+](=O)[O-] ?
EP2 mod: 60.8; PGE2 EP2 inh: inactive; eIF4E 4G PPI: inactive; PERK inhibitor: inactive

What do the screens show for `Cc1ccn(CCCNC(=O)c2cn(C(C)c3ccc(F)cc3)nn2)n1` (centres undefined)?
EP2 mod: inactive; PGE2 EP2 inh: inactive

Screens from PubChem BioAssay.
